Data reported in PubChem BioAssay (NCI).
The panel holds about 79,000 compounds, 15% with a hit somewhere; the sample as a whole holds those more often. The source made the active and inactive calls. Rule as the data show it: active = growth inhibition above about 70%; inactive = the rest.

Experiment: NCI Yeast Anticancer Drug Screen. Data for the rad50 strain (AID 155);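 also: 0% = growth of vehicle-only cultures of the same strain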
Details: S. cerevisiae rad50 strain growth inhibition; at 50.0 µM; hits give high values
Procedure, shortened: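 Genetically altered yeast (DNA repair pathway); compound treatment; growth inhibition vs vehicle ctrl.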

Structure (SMILES)	growth inhibition
CSc1c(S(C)=O)[nH]c2cc(Br)cc(Br)c12 (stereo not given)	84.2% (active)
Cc1ccc2cccc(CCOC(=O)c3ccc([N+](=O)[O-])cc3)c2c1	-13.5% (inactive)
CCOc1ccc(N=Cc2cc(Br)ccc2O)cc1	2.55% (inactive)
CCOC(=O)C1(c2ccccc2)CCNC(=O)CC1 (stereo not given)	7.65% (inactive)
CN(C)Cc1cc(N=Nc2ccccc2Cl)cc(CN(C)C)c1O	-40.5% (inactive)
CN(/N=C\c1ccc2ccccc2c1)C1=NCCCCN1	-2.05% (inactive)
Cc1cccc(-c2c3ccccc3cc3ccccc23)c1	6.35% (inactive)
CCOC(=O)C1=C(Nc2ccc(Cl)cc2Cl)OC/C1=N\NS(=O)(=O)c1ccc(C)cc1	-3.95% (inactive)
COc1cc2c(C)cc(=O)oc2c(OCC(O)CN2CCCC2)c1OC (stereo not given)	-0.75% (inactive)
CCOC(=O)C(C(=O)OCC)C(C(=O)OCC)(C(=O)OCC)C(C(=O)OCC)C(=O)OCC	-15.2% (inactive)
Nc1ccnc2n[nH]nc12	-3.7% (inactive)
CC1(N)CCC(C(C)(C)N)CC1 (stereo not given)	28.1% (inactive)
CC1=C(CCC(C)CO)OC2CC3C4CC=C5CC(O)CCC5(C)C4CCC3(C)C12 (stereo not given)	19.1% (inactive)
C/C(CC(=O)Nc1ccccn1)=N\c1ccccn1	14.2% (inactive)
O=C(/C=C/c1ccc2c(c1)OCO2)NCc1ccco1	53.5% (inactive)
O=c1[nH]c(=S)[nH]c2[nH]ccc12	6.75% (inactive)
Cc1cnc2c(C)ccc([N+](=O)[O-])c2c1NCCCN(C)C	34.2% (inactive)
CCCC1(CCC)NC(=O)N(CC(N)=O)C1=O	7.45% (inactive)
COC(=O)c1nn(-c2ccccc2)c2nc3ccccc3c-2c1C(=O)OC	39.8% (inactive)
O=C1OCc2cccc3c2-c2c1cccc2C(=O)OC3	-3% (inactive)
CC(C)/C=C1\CCC(CN2CCCC2)C1=O (stereo not given)	61.5% (inactive)
NCCn1ccnc1	13.3% (inactive)
S=C1SCN(c2ccc3c(c2)OCO3)CN1c1ccc2c(c1)OCO2	-24.4% (inactive)
O=C(/C=C/c1ccccc1)Nc1ccc([N+](=O)[O-])cc1Cl	4.75% (inactive)
CCC(=O)OCCCCCCOC(=O)CC	18.3% (inactive)
